Assay results as given in the supplement of paper PMC10849652.
Targets with a hit are over-represented here; the source holds about 8,800 in all. About 0.5% of all pairs of compound and target were hits. Unmarked numbers belong to inactive results.

Columns and labels:
Assay in all cases: log2 fold change, soluble protein after heating vs DMSO (PISA); higher = thermal stabilisation; K562 lysate, 10 uM; active = over 0.2 and 3.5 SD of the protein, either way, in both replicates (recomputed)
vemurafenib = compound: CCCS(=O)(=O)Nc1ccc(F)c(C(=O)c2c[nH]c3ncc(-c4ccc(Cl)cc4)cc23)c1F [vemurafenib]
Outline: (§1)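 Thermal stability, expressed as log-two fold change relative to solvent controls, is given from duplicates. Crude K562 extract in PBS pH 7.4 with 1 mM MgCl2, at 1 mg/mL protein, was treated with 10 μM compound for 30 min and heated in aliquots for 3 min across 48°C-58°C. After pooling, adjustment to 0.5% NP-40 at 4°C and centrifugation at 21,000xg for 90 min, supernatant protein was measured by TMTpro 16plex LC-MS/MS with channel sums equalised.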

[1] = compound: CCCS(=O)(=O)Nc1ccc(F)c(C(=O)c2c[nH]c3ncc(Cl)cc23)c1F
Outline: as §1

barasertib = compound: CCN(CCCOc1ccc2c(Nc3cc(CC(=O)Nc4cccc(F)c4)[nH]n3)ncnc2c1)CCOP(=O)(O)O [barasertib]
Outline: as §1

[2] = compound: CC[C@@H]1C(=O)N(C)c2cnc(Nc3ccc(C(=O)NC4CCN(C)CC4)cc3OC)nc2N1C1CCCC1
Outline: as §1

volasertib = compound: CC[C@@H]1C(=O)N(C)c2cnc(Nc3ccc(C(=O)N[C@H]4CC[C@H](N5CCN(CC6CC6)CC5)CC4)cc3OC)nc2N1C(C)C [volasertib]
Outline: as §1

[3] = compound: CCn1c(C(=O)N(C2CC2)C2CC2)cc2c3c(ncn3C)c(Nc3cc(C)n(C)n3)nc21
Outline: as §1

[4] = compound: CCn1cc(-c2ccnc3[nH]c(-c4cccc(CN(C)C)c4)cc23)c(-c2ccc(NC(=O)N(C)C)cc2)n1
Outline: as §1

[5] = compound: CN1CCC(CNc2ccc3ncc(-c4cccc(OC(F)(F)F)c4)n3n2)CC1
Outline: as §1

saracatinib = compound: CN1CCN(CCOc2cc(OC3CCOCC3)c3c(Nc4c(Cl)ccc5c4OCO5)ncnc3c2)CC1 [saracatinib]
Outline: as §1

sotrastaurin = compound: CN1CCN(c2nc(C3=C(c4c[nH]c5ccccc45)C(=O)NC3=O)c3ccccc3n2)CC1 [sotrastaurin]
Outline: as §1

UniProt Q8TAT6, sequence (Q8TAT6 whole entry, looked up): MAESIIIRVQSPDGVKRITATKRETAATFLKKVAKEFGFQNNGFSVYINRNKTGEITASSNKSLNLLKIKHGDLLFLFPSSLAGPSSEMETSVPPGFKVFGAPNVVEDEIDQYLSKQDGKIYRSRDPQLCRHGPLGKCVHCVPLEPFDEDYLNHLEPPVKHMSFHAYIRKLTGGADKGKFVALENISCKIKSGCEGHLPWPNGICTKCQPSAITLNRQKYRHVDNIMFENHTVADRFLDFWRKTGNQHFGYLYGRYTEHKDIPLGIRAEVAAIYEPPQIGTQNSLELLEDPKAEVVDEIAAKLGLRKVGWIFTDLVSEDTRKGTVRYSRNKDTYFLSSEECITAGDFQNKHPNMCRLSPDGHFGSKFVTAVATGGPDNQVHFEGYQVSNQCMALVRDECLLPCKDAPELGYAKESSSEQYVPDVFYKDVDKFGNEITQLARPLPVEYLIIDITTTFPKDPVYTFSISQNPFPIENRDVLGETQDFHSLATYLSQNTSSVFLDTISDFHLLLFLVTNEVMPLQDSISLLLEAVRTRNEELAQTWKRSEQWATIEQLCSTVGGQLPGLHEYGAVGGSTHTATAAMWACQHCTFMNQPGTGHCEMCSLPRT
UniProt Q8TEW0, sequence (Q8TEW0 whole entry, looked up): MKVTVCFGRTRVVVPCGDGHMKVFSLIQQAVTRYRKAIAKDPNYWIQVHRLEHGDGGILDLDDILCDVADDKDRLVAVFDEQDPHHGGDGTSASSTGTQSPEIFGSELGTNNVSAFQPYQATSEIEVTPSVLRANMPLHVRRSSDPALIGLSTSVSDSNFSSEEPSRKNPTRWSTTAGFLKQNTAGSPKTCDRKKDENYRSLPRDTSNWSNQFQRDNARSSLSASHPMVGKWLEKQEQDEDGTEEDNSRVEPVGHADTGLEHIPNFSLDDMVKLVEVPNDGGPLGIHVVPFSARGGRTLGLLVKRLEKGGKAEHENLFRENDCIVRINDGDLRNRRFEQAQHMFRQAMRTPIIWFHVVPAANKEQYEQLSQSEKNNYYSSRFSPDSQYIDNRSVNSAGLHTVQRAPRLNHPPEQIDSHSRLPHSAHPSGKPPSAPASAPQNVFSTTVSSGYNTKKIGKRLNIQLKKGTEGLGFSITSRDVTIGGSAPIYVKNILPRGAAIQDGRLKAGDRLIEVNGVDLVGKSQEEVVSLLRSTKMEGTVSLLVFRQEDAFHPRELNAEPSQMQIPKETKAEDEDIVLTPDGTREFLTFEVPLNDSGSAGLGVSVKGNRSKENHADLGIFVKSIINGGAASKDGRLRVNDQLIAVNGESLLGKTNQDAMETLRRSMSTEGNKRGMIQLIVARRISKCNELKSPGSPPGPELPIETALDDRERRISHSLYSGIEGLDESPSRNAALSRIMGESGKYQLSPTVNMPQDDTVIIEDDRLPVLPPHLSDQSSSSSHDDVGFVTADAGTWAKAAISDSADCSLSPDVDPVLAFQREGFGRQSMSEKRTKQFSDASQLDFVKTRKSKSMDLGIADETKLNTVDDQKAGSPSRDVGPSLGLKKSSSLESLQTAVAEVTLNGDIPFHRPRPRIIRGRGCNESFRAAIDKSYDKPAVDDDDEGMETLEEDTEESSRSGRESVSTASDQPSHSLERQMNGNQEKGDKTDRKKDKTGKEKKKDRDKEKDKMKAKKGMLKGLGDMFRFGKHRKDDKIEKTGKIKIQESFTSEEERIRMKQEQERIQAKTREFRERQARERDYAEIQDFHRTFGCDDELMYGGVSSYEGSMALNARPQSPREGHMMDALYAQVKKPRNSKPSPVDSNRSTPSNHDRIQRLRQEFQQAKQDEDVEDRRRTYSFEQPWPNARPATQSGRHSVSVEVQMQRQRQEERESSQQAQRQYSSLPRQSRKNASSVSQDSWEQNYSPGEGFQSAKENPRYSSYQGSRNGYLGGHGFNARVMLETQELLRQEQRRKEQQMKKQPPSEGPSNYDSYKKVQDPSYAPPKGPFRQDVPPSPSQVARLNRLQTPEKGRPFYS
UniProt P52701, sequence (P52701 whole entry, looked up): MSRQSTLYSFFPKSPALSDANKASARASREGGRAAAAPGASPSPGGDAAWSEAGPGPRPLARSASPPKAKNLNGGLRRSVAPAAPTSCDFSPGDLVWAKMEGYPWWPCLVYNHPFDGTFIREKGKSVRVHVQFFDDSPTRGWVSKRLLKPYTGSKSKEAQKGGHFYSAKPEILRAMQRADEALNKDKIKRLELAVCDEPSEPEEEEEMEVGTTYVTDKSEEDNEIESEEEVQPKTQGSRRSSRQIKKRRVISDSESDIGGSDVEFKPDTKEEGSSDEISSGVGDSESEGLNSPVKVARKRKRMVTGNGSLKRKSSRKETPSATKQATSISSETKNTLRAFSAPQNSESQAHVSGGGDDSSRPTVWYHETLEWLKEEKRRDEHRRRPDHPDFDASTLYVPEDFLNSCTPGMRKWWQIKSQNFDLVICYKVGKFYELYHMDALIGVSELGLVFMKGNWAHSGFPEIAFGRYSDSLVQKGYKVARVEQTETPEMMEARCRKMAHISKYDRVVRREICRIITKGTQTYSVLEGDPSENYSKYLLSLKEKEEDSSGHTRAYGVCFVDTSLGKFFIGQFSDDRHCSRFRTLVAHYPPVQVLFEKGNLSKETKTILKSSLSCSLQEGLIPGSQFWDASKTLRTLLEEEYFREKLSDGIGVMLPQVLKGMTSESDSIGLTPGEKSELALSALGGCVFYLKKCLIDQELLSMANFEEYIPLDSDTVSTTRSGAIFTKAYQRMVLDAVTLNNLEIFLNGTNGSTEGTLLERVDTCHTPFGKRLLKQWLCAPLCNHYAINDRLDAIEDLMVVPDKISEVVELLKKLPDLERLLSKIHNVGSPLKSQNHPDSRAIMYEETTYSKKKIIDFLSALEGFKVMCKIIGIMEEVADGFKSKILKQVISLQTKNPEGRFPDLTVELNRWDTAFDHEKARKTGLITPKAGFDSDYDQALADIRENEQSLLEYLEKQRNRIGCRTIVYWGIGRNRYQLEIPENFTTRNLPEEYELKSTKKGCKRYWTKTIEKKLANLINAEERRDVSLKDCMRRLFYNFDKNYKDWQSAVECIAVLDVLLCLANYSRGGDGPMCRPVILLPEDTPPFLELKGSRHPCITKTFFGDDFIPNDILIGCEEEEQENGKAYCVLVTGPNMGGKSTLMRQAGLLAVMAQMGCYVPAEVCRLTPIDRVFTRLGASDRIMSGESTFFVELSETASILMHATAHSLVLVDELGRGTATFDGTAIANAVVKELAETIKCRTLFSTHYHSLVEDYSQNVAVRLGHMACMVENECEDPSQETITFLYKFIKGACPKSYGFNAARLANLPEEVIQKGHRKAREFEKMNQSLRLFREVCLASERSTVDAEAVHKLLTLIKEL
UniProt P28331, sequence (P28331 whole entry, looked up): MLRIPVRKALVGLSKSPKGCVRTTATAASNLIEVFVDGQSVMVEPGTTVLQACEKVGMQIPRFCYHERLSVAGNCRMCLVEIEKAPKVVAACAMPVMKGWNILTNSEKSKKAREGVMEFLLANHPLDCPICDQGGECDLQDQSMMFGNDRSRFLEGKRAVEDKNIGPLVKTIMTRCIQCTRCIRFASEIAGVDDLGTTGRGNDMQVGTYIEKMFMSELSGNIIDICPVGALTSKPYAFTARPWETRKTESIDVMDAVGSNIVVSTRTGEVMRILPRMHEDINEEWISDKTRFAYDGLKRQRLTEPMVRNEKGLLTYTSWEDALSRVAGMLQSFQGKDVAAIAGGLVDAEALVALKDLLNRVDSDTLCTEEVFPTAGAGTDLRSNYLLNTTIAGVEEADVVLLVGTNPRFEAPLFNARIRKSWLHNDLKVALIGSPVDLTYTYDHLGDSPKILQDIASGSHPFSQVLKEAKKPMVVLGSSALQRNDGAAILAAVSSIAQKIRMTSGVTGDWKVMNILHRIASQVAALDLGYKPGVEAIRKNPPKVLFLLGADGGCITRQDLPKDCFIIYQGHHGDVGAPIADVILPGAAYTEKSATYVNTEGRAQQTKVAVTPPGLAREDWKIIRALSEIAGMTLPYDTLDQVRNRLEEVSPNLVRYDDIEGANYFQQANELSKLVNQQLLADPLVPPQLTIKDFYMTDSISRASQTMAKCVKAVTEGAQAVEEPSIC
UniProt Q147X3, sequence (Q147X3 whole entry, looked up): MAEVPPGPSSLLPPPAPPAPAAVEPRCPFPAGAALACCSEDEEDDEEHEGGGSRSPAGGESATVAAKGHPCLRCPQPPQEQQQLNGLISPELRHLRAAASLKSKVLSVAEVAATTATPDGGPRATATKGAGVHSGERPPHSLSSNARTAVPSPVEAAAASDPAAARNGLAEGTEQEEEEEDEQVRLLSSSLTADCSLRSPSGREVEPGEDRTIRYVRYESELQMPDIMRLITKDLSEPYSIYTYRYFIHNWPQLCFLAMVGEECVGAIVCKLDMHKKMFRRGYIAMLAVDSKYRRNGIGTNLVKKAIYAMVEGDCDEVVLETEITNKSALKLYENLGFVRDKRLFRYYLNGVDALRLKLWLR
UniProt Q8IVI9, sequence (Q8IVI9 whole entry, looked up): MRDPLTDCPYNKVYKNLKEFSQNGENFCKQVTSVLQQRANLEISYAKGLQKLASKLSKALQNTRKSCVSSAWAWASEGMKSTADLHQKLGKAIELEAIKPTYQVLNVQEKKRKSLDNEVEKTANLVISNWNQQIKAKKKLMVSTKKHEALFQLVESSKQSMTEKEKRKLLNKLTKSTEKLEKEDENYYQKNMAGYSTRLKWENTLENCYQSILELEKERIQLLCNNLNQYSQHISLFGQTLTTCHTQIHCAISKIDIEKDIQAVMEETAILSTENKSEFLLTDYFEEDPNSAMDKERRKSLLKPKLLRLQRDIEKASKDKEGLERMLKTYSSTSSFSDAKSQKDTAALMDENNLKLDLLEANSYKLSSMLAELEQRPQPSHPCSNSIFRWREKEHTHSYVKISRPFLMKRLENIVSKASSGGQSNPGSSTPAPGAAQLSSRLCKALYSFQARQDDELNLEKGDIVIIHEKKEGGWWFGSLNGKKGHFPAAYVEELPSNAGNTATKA
UniProt Q9BPZ3, sequence (Q9BPZ3 whole entry, looked up): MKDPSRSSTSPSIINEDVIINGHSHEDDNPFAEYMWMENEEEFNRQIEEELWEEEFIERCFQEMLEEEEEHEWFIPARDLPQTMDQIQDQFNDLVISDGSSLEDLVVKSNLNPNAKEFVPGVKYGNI

Target	log2 fold change (vemurafenib)	log2 fold change [1]	log2 fold change (barasertib)	log2 fold change [2]	log2 fold change (volasertib)	log2 fold change [3]	log2 fold change [4]	log2 fold change [5]	log2 fold change (saracatinib)	log2 fold change (sotrastaurin)
PANK4 (UniProt Q9NVE7)	0.026	0.011	0.054	-0.051	-0.091	0.003	-0.136	0.077	0.001	0.012
PARD3 (UniProt Q8TEW0)	0.145	-0.017	-0.123	-0.009	-0.016	-0.032	-0.147	-0.08	0.016	0.004
PBK (UniProt Q96KB5)	-0.006	0.002	-0.009	-0.069	-0.033	0.039	0.043	-0.017	-0.018	-0.015
NIT2 (UniProt Q9NQR4)	-0.003	0.005	-0.008	0.005	-0.004	-0.004	0.02	-0.013	-0.008	-0.012
NSUN2 (UniProt Q08J23)	0.028	0.004	-0.006	-0.032	0.004	0.037	0.081	-0.022	0.006	0.005
ORC2 (UniProt Q13416)	0.048	0.007	0.003	-0.077	-0.048	0.002	-0.002	-0.085	0.007	0.049
MRPS18A isoform 2 (UniProt Q9NVS2)	0.073	0.03	0.037	0.073	-0.019	-0.04	0.306 (active)	-0.121	-0.042	0.036
NDUFS1 isoform 2 (UniProt P28331)	0.041	0.018	0.011	-0.032	-0.001	0.016	-0.006	-0.027	-0.004	0.054
NOC2L (UniProt Q9Y3T9)	0.04	0.021	0.028	-0.029	-0.035	0.006	-0.079	-0.016	-0.078	0.05
MTHFD1, A0A384N5Y3	0.058	0.011	0.017	-0.06	-0.112	0.059	0.008	-0.053	-0.012	0.039
NUP210 (UniProt Q8TEM1)	-0.009	0.048	0.072	-0.004	0.006	0.036	0.012	-0.015	0.029	-0.004
PAIP2 (UniProt Q9BPZ3)	0	-0.013	0.272 (active)	0.039	-0.018	0.02	-0.043	-0.001	-0.081	-0.073
MRPS12 (UniProt O15235)	0.062	0.035	0.003	0.045	0.011	0.001	-0.038	0.001	0.016	0.028
NAA30 (UniProt Q147X3)	0.001	0.009	0.037	0.043	0.012	-0.058	-0.022	0.043	-0.003	0.045
MSH6 (UniProt P52701)	0.024	0.028	0.021	-0.109	-0.061	0.044	-0.035	-0.041	-0.003	0.047
NOSTRIN (UniProt Q8IVI9)	0.091	0.024	0.085	-0.178	-0.029	-0.026	0.025	-0.094	-0.001	-0.054
NCOR2 (UniProt C9J0Q5)	0.006	0.021	0.024	0.009	0.009	0.056	0.019	0.036	-0.026	0.032
NUP98 (UniProt P52948)	0.001	0.035	0.02	-0.005	-0.071	0.031	-0.062	0.019	0.073	-0.005
PANK1 (UniProt Q8TE04)	0.086	0.036	0.097	-0.231	-0.063	0.056	0.226	-0.253	0	0.052
NPLOC4 isoform 2 (UniProt Q8TAT6)	-0.011	0.025	-0.019	0.025	-0.011	-0.016	-0.066	0.007	0.004	-0.005
NPTN (UniProt Q9Y639)	-0.028	-0.042	0.007	0.032	-0.038	-0.017	-0.019	0.052	0.02	-0.016
MYOM1 (UniProt P52179)	0.015	-0.082	0.021	0.049	0.123	-0.356	-0.185	0.088	-0.086	-0.163
NOA1 (UniProt Q8NC60)	0.041	-0.009	0.043	0.029	-0.024	-0.083	-0.229	0.028	0.016	0.037
NAP1L5 (UniProt Q96NT1)	-0.094	0.005	0.037	0.181	-0.033	0.052	0.62 (active)	-0.205	-0.15	0.08
OTUD7B (UniProt Q6GQQ9)	0.033	0.011	0.116	-0.029	-0.049	0.018	0.017	-0.042	0.015	-0.011
OGFOD2 (UniProt Q6N063)	0.024	0.173	0.005	-0.147	-0.062	-0.023	-0.042	0.071	-0.047	0.039
NUP205 (UniProt Q92621)	0.007	0.017	0.038	-0.047	-0.074	0.027	-0.075	-0.064	0.043	0.022
PARG (UniProt Q86W56)	0.028	0.033	0.008	-0.027	-0.018	-0.015	0.065	-0.032	0.006	0.02
MSH2 (UniProt P43246)	-0.014	0.001	0.007	-0.033	-0.068	0.038	0.003	-0.055	0	0.032
NFIC (UniProt P08651)	-0.071	0.014	-0.106	0.101	-0.001	-0.01	-0.453 (active)	0.055	0.049	-0.01
